Assay outcomes deposited in PubChem BioAssay by National Center for Advancing Translational Sciences (NCATS).
Only some compounds are listed: those with a hit (about 2.4% of all), similar ones and a draw of the others.
Cruzain inh Det – cruzain (T. cruzi) inhibition with detergent; P25779; purified cruzain, Z-FR-AMC fluorescence, 0.01% Triton; Potency, µM, for inactives: max response, negative = inhibition, usual class: inhibitors; 0.43% of 200,000 active; AID 1478;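 note: plate controls were neutral wells for no effect and buffer without enzyme for full effect; nearly all actives have a fitted effect of over 40% in size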
Target sequence (P25779 123-467 limits assumed): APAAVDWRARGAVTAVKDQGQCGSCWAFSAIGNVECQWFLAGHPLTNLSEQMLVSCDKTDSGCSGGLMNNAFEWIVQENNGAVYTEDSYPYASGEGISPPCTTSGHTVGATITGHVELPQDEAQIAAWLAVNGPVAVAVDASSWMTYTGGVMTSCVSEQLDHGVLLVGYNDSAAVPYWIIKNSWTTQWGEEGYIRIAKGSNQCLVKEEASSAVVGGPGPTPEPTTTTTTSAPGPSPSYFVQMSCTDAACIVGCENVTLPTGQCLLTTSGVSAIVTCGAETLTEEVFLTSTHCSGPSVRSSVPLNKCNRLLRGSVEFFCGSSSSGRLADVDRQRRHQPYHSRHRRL
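15 min RT preincubation of 1.5 nM cruzain with compound, then 2 uM Z-FR-AMC added; kinetic AMC fluorescence, 60 s delta. Triton X-100 0.01%, pH 5.5.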
Cruzain inh noDet – inhibitors of Trypanosoma cruzi cruzain without detergent; P25779; purified cruzain, Z-FR-AMC fluorescence, no detergent; Potency, µM, without a hit: max response, negative = inhibition, actives largely listed as inhibitors; 2.3% of 200,000 active; AID 1476;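 note: plate controls were enzyme without inhibitor for no effect and buffer without enzyme for full effect; nearly all actives have a fitted effect of over 40% in size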
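Detergent-free condition (0.00005% Triton X-100) in acetate buffer pH 5.5 with DTT. 1.5 nM enzyme and compound were pre-mixed 15 min, then 2 uM Z-FR-AMC substrate added; reaction progress from fluorescence change between first and third reads (60 s).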
* = called active by the depositor; ? = inconclusive; ! = not active in a repeat. Calls come from the whole dose curve; as a rule, active = well fitted curve in the direction sought with a large enough effect; inconclusive = small, poorly fitted or top-dose-only effect, or another doubt; inactive = no such curve, though single readings can be large; an effect the other way counts as inactive or inconclusive. Potency is the fitted concentration of half-maximal effect.

SMILES	Cruzain inh Det	Cruzain inh noDet
Cc1ccc(NC(=O)COC(=O)c2ccc3c(c2)C(=O)N(CCc2ccccc2)C3=O)c(C)c1	-1.5%	25.1µM*
Cc1nc(NC(=O)COC(=O)CCc2nc3ccccc3s2)c(Cl)cc1Cl	-4.2%	-6.2%
CC1Cc2cc(S(=O)(=O)CCC(=O)Nc3ccc(F)cc3Cl)ccc2N1C(=O)C1CC1 (stereo not drawn)	-4.1%	-7.2%
S=c1nc[nH]c2c1ncn2Cc1ccco1	1.2%	4.7%
COC(=O)c1ccc(C#CC(NP(=O)(c2ccccc2)c2ccccc2)c2ccccc2)cc1 (stereo not drawn)	-7.3%	-10.5%
CCOc1ccc(-n2nc(CO)c(C(=O)NCc3ccc(Cl)cc3)n2)cc1	-5.1%	4.5%
CCOC(=O)c1sc(NC(=O)Nc2ccc(Cl)cc2)cc1C	-1.6%	-7.6%
CCCN(C(=O)c1cn(C)c(=O)c2cc(OC)c(OC)cc12)c1ccc(CC)cc1	-4.1%	?
COc1ccc(C(C(=O)NC2CCCC2)N(C(=O)c2snc(-c3ccc(F)cc3)c2N)c2ccc(F)cc2)cc1 (stereo not drawn)	3.2%	25.1µM*
CCOC(=O)c1c(NC(=O)Nc2cccc(Cl)c2)sc(C)c1C	-0.4%	25.1µM*
COc1ccc(-c2nc3c(C#N)c[nH]n3c2NC2CCCC2)cc1	-0.1%	-17.7%
COc1ccccc1N1CCN(C(=O)c2cc3c(=O)oc4ccc(C)cc4c3s2)CC1	3.4%	-2.8%
COC(=O)c1ccc2c(=O)n(Cc3ccco3)c(SCC(=O)Nc3ccc(C)c(Cl)c3)nc2c1	6.5%	6.31µM*
Fc1ccccc1N1CCN(c2nnc(C(F)(F)F)c3nnn(Cc4ccccc4)c23)CC1	-0.3%	13.6%
CC(=O)c1ccc(NC(=O)c2ccc3c(c2)N(Cc2cccc(Cl)c2)C(=O)c2ccccc2S3(=O)=O)cc1	-1.8%	10µM*
Cc1cc(C2(c3cc(C)c(O)c(C(=O)O)c3)OS(=O)(=O)c3ccccc32)cc(C(=O)O)c1O	-6.9%	3.9%
CC1=C(C(=O)Nc2ccccc2)C(c2ccco2)C(C#N)=C(SCC(=O)Nc2cccc(C)c2C)N1 (stereo not drawn)	-7.8%	?
COc1ccc(C(C(=O)NC2CCCC2)N(C(=O)c2snc(-c3ccc(F)cc3)c2N)c2cccc(F)c2)cc1 (stereo not drawn)	-0.7%	10µM*
CC(=O)c1ccc(NC(=O)c2ccc3c(c2)N(Cc2cccc(Cl)c2)C(=O)c2ccccc2S3=O)cc1 (stereo not drawn)	-0.5%	-13.8%
O=C(O)CC1S/C(=N/N=C/C=C/c2ccccc2)NC1=O (stereo not drawn)	-17.3%	-3.5%
CCc1sc(Nc2cccc(Cl)c2C)nc1-c1cc2cccc(OC)c2oc1=O	0.4%	1.6%
Cc1ccc2oc(=O)c(-c3nc(-c4cccs4)no3)cc2c1	-0.7%	-2.2%
O=C(CC1S/C(=N/N=C/C=C/c2ccccc2)NC1=O)Nc1ccc(Cl)c(Cl)c1 (stereo not drawn)	-0.9%	6.31µM*
O=C(Nc1cccc(Cl)c1)Nc1cccc(Cl)c1	-11.2%	1.8%
COc1ccccc1[C@@H]1C(c2cccc(Cl)c2)=NN(c2ccccc2)[C@H]1C(=O)N1CCOC1=O	0.7%	25.1µM*
SMILES	Cruzain inh Det	Cruzain inh noDet
COc1ccc(NC(=O)Cc2noc3ccc(C)cc23)cc1Cl	?	25.1µM*
CCOC(=O)c1c(NC(=O)C(C)N2CCN(S(=O)(=O)c3cccs3)CC2)sc2c1CCC(C)C2 (stereo not drawn)	-0.6%	7.94µM*
Cc1ccc(C)c(NC(=S)NC(NC(=O)N(C)C)C(Cl)(Cl)Cl)c1 (stereo not drawn)	6.2%	-5.8%
O=C1OCCN1C(=O)[C@H]1[C@H](c2ccc([N+](=O)[O-])cc2)C(c2cccc(Cl)c2)=NN1c1ccccc1	0.0%	11.2µM*
O=C(c1ccco1)N1CCN(c2c(-c3ccccc3)c3cc(Cl)ccc3[nH]c2=O)CC1	-2.8%	?
Cc1cc(=O)oc2c(O)c(O)ccc12	-12.1%	-18.6%
O=C(CSc1nc2ccccc2s1)NNC(=O)Nc1ccc(Cl)c(Cl)c1	-8.0%	?
Nc1c(C(=O)Nc2ccc(Cl)cc2F)sc2nc(-c3cccs3)ccc12	-10.6%	25.1µM*
COc1ccccc1[C@@H]1C(c2cccc(C)c2)=NN(c2ccc(Br)cc2)[C@H]1C(=O)N1CCOC1=O	-3.2%	10µM*
CCOc1ccc(CN2C(=O)c3ccccc3Sc3ccc(C(=O)NC)cc32)cc1	-6.5%	?
COc1ccc(CNC(=O)c2cnc(N3CCCC3)nc2C)cc1	-0.4%	-4.9%
CCCN(C(=O)c1c(C)oc2ncnc(N3CCOCC3)c12)c1ccc(Cl)c(Cl)c1	-1.7%	12.1%
Cc1cc(N2CCCCC2)nc2ccc(NC(=O)c3cccc(Cl)c3)cc12	-10.2%	-11.3%
O[N+]1=CC=CCC1=S.On1ccccc1=S.[Zn]	3.16µM*	2.51µM*
CCNC(=O)CSc1ncnc2sccc12	-3.3%	-8.8%
N/C(=N/O)c1nc(N2CCCC2)nc(N(c2ccccc2)c2ccccc2)n1	-11.7%	-2.5%
Cc1cnc(CNc2ncncc2-c2ccc3c(c2)OCO3)cn1	-0.3%	1.5%
Cc1ccc(NC(=O)CN(C)S(=O)(=O)c2ccc3c(c2)CCC(=O)N3)c(C)c1	-0.9%	-2.2%
Cc1c(/C=C(\C#N)C(=O)Nc2cccc(Cl)c2)c2ccccc2n1Cc1ccccc1Cl	-0.9%	1.58µM*
Cc1ccc(CNc2nc(N)c([N+](=O)[O-])c(Nc3ccc(F)cc3)n2)cc1	-0.3%	15.8µM*
CCCCC(CC)Cn1c(O)c(/C=C2\C=NN=C2c2ccccc2)sc1=S (stereo not drawn)	-1.0%	7.94µM*
COc1ccccc1-c1nc(N(C)C)c2ccccc2n1	-0.4%	-3.8%
CC(C)CC(NC(=O)C(CC(C)C)NC(=O)OC(C)(C)C)C(N)=O (stereo not drawn)	?	15.8µM*
Cc1cc(O)c2c(-c3ccccc3)cc(=O)oc2c1	-5.5%	2.7%
CC(=O)C1=C(C)NC(SCC(=O)c2ccc(Cl)c(Cl)c2)=C(C#N)C1c1ccco1 (stereo not drawn)	-20.2%	?
SMILES	Cruzain inh Det	Cruzain inh noDet
Cc1ccc(C(=O)O)cc1Nc1nc2ccccc2n2nnnc12	-3.4%	6.1%
Cc1ccc(NC(=O)/C(C#N)=C\c2ccc(Cl)cc2Cl)cc1C	-3.6%	-12.4%
Cc1cccc(OCCCn2c(CCNC(=O)C(C)(C)C)nc3ccccc32)c1	-3.2%	?
CC(C)c1ccc(OCc2cc(=O)n3c(-c4ccccc4)csc3n2)cc1	-4.3%	-14.0%
Cc1ccccc1-c1cc(C(=O)Nc2sc(C)c(C)c2C(N)=O)c2ccccc2n1	-15.0%	20µM*
CCN(c1ccccc1)c1cc(C)nc2nc(C)nn12	-4.2%	3.5%
CCc1nnc2c(N3CCN(c4cccc(C)c4)C(C)C3)nc3ccccc3n12 (stereo not drawn)	-3.1%	?
COc1ccc(N2CSC3=C(C#N)C(c4cc(OC)ccc4OC)CC(=O)N3C2)c(OC)c1 (stereo not drawn)	-9.8%	3.0%
O=[N+]([O-])c1ccc(S(=O)(=O)N2CCn3cccc3C2c2ccccc2F)cc1 (stereo not drawn)	-8.0%	?
COc1ccc(/C=N/NC(=O)c2nn(-c3ccc(Cl)cc3)c(=O)c3c(N)scc23)cc1	-6.0%	12.6µM*
COc1ccc(OC)c(-c2cc(C(=O)Nc3cccc(Cl)c3C)no2)c1	-18.9%	-8.4%
O=S(=O)(NCCc1csc2nc(-c3ccc(Cl)cc3)nn12)c1cccs1	-6.9%	-2.8%
CCN(C(=O)c1cc2c(s1)-c1c(C)cccc1OC2)c1cc(C)ccc1C	-14.0%	-19.0%
O=C1C=CC(=O)c2c(O)c(Cl)c(Cl)c(O)c21	2.0%	-4.2%
O=C(COc1ccccc1Cl)NCC1(N2CCOCC2)CCCCC1	0.8%	5.7%
